Columns and labels:
Experiment in all cases: DAPPL (digital affinity profiling via proximity ligation, sequencing); 10 mM Tris-HCl pH 7.5, 50 mM NaCl, 1 mM DTT, 4% glycerol, room temperature, 30 min; GST-TFs on glutathione beads, 16-mer random dsDNA library, 0.1% formaldehyde crosslink after washing; high values mean tight binding
FEV = target: T1, FEV (Homo sapiens, UniProt Q99581 1-238); conditions: protein: recombinant; tags: N-terminal GST; dsDNA, one strand shown
T1 sequence: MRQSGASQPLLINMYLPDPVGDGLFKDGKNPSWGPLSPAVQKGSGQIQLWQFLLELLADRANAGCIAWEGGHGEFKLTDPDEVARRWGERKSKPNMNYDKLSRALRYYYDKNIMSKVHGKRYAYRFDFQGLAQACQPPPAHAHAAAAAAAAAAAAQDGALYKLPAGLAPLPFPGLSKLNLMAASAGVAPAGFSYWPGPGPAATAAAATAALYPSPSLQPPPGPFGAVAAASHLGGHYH
Method in brief: (§1)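 Binding signal is given per hexamer as its read frequency for a factor divided by its frequency in the tag-only sample. GST-fused human transcription factors were expressed in yeast, captured on glutathione beads, barcoded with DNA and pooled with that sample, then incubated with 200 nmole of a 16-mer random double-stranded DNA library in Tris/NaCl/DTT/glycerol buffer for 30 min at room temperature. The pools were then washed, crosslinked, proximity-ligated, amplified by PCR and sequenced on an Illumina NextSeq500.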

ETV5 = ETV5 (Homo sapiens, UniProt P41161 1-510); conditions: protein: recombinant; tags: N-terminal GST; dsDNA, one strand shown
Method in brief: as §1

HSF1 = HSF1 (Homo sapiens, UniProt Q00613 1-529); conditions: protein: recombinant; tags: N-terminal GST; chain copies: 3; dsDNA, one strand shown
Method in brief: as §1

SPIC = target: T2, SPIC (Homo sapiens, UniProt Q8N5J4 1-248); conditions: protein: recombinant; tags: N-terminal GST; dsDNA, one strand shown
T2 sequence: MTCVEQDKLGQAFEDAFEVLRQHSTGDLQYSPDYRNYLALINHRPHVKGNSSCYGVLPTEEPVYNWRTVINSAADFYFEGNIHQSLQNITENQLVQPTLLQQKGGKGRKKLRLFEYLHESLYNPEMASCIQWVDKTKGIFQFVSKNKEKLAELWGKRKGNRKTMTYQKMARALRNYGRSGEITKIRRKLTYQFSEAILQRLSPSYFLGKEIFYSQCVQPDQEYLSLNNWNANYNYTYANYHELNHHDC
Method in brief: as §1

ELF4 = ELF4 (Homo sapiens, UniProt Q99607 1-663); conditions: protein: recombinant; tags: N-terminal GST; dsDNA, one strand shown
Method in brief: as §1

ELK4 = target: T3, ELK4 (Homo sapiens, UniProt P28324-2 1-405); conditions: protein: recombinant; tags: N-terminal GST; dsDNA, one strand shown
T3 sequence: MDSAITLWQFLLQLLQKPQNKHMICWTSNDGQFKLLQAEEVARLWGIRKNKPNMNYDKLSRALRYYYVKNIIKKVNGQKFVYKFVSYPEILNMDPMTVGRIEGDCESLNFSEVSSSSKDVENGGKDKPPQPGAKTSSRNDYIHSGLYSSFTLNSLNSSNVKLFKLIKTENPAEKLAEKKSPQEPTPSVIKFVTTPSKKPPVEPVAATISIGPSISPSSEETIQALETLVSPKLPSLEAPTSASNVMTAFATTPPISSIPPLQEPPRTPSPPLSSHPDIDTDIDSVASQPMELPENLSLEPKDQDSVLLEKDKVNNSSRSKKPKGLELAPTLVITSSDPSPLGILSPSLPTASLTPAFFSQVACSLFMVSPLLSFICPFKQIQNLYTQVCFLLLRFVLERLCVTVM
Method in brief: as §1

ETV2 = target: T4, ETV2 (Homo sapiens, UniProt O00321 1-342); conditions: protein: recombinant; tags: N-terminal GST; dsDNA, one strand shown
T4 sequence: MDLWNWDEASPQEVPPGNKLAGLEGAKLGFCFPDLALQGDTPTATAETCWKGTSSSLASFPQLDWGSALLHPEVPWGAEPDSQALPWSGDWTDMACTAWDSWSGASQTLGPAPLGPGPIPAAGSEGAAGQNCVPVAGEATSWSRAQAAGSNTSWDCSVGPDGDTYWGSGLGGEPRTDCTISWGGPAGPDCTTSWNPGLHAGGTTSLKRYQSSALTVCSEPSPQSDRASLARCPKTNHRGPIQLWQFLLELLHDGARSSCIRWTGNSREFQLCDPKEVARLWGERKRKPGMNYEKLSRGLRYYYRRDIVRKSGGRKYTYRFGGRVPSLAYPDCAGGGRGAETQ
Method in brief: as §1

ELF3 = target: T5, ELF3 (Homo sapiens, UniProt P78545 1-371); conditions: protein: recombinant; tags: N-terminal GST; dsDNA, one strand shown
T5 sequence: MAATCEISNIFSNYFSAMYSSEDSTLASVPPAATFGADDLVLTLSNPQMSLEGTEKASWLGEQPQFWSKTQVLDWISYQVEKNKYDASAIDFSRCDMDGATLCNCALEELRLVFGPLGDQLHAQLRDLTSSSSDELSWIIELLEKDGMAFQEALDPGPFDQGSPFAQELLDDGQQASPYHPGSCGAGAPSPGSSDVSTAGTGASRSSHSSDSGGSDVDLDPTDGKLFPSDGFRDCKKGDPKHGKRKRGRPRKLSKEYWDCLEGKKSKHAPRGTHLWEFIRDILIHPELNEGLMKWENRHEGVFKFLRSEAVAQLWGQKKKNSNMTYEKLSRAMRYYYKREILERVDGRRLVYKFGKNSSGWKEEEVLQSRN
Method in brief: as §1

CRX = CRX (Homo sapiens, UniProt O43186 1-299); conditions: protein: recombinant; tags: N-terminal GST; dsDNA, one strand shown
Method in brief: as §1

ETV1 = ETV1 (Homo sapiens, UniProt P50549 1-477); conditions: protein: recombinant; tags: N-terminal GST; dsDNA, one strand shown
Method in brief: as §1

Sequence of ETV1 (P50549 whole entry): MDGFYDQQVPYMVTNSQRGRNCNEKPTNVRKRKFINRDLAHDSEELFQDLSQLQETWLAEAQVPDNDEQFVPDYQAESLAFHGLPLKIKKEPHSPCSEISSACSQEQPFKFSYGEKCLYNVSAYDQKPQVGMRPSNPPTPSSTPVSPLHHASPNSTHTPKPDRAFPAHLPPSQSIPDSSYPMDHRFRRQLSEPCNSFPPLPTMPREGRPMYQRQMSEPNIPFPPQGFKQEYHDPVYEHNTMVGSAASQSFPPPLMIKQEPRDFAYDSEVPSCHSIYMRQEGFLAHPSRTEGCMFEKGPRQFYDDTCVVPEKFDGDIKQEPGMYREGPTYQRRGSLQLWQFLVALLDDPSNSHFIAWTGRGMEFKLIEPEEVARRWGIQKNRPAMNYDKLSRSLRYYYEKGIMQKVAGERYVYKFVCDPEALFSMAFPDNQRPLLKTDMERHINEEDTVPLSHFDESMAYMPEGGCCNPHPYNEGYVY
Sequence of ELF4 (Q99607 whole entry): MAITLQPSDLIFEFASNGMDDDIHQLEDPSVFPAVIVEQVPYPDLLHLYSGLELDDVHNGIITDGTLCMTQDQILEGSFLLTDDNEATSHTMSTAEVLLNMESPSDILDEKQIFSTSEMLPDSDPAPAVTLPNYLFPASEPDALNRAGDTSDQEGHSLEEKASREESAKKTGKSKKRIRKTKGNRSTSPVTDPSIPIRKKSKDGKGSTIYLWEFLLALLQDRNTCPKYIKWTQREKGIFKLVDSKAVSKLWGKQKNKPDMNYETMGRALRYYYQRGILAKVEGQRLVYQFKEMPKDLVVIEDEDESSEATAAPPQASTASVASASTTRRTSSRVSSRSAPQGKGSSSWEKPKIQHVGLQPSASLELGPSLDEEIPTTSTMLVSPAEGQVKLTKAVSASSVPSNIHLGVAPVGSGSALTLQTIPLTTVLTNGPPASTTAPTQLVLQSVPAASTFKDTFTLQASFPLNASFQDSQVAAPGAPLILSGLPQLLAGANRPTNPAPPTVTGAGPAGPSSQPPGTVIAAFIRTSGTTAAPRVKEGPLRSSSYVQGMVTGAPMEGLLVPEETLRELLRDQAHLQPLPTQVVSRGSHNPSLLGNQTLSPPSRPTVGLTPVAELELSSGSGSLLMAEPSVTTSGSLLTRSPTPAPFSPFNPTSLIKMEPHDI
Sequence of ETV5 (P41161 whole entry): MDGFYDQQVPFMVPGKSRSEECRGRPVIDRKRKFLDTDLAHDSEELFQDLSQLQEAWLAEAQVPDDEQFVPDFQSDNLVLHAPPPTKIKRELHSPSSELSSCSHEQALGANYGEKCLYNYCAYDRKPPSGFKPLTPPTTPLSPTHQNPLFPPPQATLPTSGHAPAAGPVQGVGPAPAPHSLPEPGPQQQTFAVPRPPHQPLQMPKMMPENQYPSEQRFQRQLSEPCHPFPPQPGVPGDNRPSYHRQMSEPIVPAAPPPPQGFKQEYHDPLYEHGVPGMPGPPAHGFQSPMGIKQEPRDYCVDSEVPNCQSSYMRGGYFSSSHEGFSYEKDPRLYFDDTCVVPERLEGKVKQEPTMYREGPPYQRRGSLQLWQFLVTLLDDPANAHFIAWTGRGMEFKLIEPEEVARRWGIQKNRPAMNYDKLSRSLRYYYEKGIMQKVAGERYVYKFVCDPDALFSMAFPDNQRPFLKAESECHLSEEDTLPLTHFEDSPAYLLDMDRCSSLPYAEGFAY
Sequence of CRX (O43186 whole entry): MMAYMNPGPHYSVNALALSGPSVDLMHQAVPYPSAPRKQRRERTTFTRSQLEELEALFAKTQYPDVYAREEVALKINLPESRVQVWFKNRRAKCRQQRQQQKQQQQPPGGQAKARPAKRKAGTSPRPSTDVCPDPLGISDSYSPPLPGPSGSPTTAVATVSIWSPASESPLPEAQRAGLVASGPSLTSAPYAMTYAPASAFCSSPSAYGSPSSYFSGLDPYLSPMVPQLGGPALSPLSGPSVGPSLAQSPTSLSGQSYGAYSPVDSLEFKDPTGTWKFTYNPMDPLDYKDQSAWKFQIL
Sequence of HSF1 (Q00613 whole entry): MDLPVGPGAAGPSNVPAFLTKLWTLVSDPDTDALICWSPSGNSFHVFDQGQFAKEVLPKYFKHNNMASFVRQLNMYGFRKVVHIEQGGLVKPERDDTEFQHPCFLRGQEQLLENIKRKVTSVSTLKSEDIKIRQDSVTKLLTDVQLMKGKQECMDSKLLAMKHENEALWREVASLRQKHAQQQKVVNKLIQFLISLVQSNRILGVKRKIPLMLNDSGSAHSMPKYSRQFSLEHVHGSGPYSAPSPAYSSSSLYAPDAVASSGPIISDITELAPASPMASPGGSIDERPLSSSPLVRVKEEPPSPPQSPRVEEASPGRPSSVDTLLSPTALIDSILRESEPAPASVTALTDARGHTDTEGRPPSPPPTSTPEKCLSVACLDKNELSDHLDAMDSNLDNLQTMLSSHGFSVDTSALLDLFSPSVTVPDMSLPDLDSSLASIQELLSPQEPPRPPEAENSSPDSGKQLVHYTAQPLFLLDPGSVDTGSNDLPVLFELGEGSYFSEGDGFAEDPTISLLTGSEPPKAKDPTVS

Row | Sequence | binding signal (FEV) | binding signal (ETV5) | binding signal (HSF1) | binding signal (SPIC) | binding signal (ELF4) | binding signal (ELK4) | binding signal (ETV2) | binding signal (ELF3) | binding signal (CRX) | binding signal (ETV1)
1 | TGATCC | 1.29 fold enrichment (6-mer frequency, TF over GST control) | 1.3 fold enrichment (6-mer frequency, TF over GST control) | 1.65 fold enrichment (6-mer frequency, TF over GST control) | 1.32 fold enrichment (6-mer frequency, TF over GST control) | 1.28 fold enrichment (6-mer frequency, TF over GST control) | 1.26 fold enrichment (6-mer frequency, TF over GST control) | 1.09 fold enrichment (6-mer frequency, TF over GST control) | 1.1 fold enrichment (6-mer frequency, TF over GST control) | 2.2 fold enrichment (6-mer frequency, TF over GST control) | 1.27 fold enrichment (6-mer frequency, TF over GST control)
2 | TATAAG | 1.05 fold enrichment (6-mer frequency, TF over GST control) | 1.12 fold enrichment (6-mer frequency, TF over GST control) | 1.51 fold enrichment (6-mer frequency, TF over GST control) | 1.1 fold enrichment (6-mer frequency, TF over GST control) | 1.15 fold enrichment (6-mer frequency, TF over GST control) | 1.08 fold enrichment (6-mer frequency, TF over GST control) | 1.22 fold enrichment (6-mer frequency, TF over GST control) | 1.23 fold enrichment (6-mer frequency, TF over GST control) | 2.08 fold enrichment (6-mer frequency, TF over GST control) | 1.15 fold enrichment (6-mer frequency, TF over GST control)
3 | AAGATA | 1.08 fold enrichment (6-mer frequency, TF over GST control) | 1.14 fold enrichment (6-mer frequency, TF over GST control) | 1.33 fold enrichment (6-mer frequency, TF over GST control) | 1.06 fold enrichment (6-mer frequency, TF over GST control) | 1.16 fold enrichment (6-mer frequency, TF over GST control) | 1.12 fold enrichment (6-mer frequency, TF over GST control) | 1.16 fold enrichment (6-mer frequency, TF over GST control) | 1.03 fold enrichment (6-mer frequency, TF over GST control) | 1.53 fold enrichment (6-mer frequency, TF over GST control) | 1.2 fold enrichment (6-mer frequency, TF over GST control)
4 | TTTGTG | 1.23 fold enrichment (6-mer frequency, TF over GST control) | 1.17 fold enrichment (6-mer frequency, TF over GST control) | 1.12 fold enrichment (6-mer frequency, TF over GST control) | 1.15 fold enrichment (6-mer frequency, TF over GST control) | 1.19 fold enrichment (6-mer frequency, TF over GST control) | 1.38 fold enrichment (6-mer frequency, TF over GST control) | 1.25 fold enrichment (6-mer frequency, TF over GST control) | 1.27 fold enrichment (6-mer frequency, TF over GST control) | 1.29 fold enrichment (6-mer frequency, TF over GST control) | 1.1 fold enrichment (6-mer frequency, TF over GST control)
5 | TACCGA | 1.11 fold enrichment (6-mer frequency, TF over GST control) | 1.14 fold enrichment (6-mer frequency, TF over GST control) | 1.21 fold enrichment (6-mer frequency, TF over GST control) | 1.2 fold enrichment (6-mer frequency, TF over GST control) | 1.18 fold enrichment (6-mer frequency, TF over GST control) | 1.12 fold enrichment (6-mer frequency, TF over GST control) | 1.04 fold enrichment (6-mer frequency, TF over GST control) | 1.3 fold enrichment (6-mer frequency, TF over GST control) | 1.33 fold enrichment (6-mer frequency, TF over GST control) | 1.24 fold enrichment (6-mer frequency, TF over GST control)
6 | TATGCG | 1.26 fold enrichment (6-mer frequency, TF over GST control) | 1.29 fold enrichment (6-mer frequency, TF over GST control) | 1.23 fold enrichment (6-mer frequency, TF over GST control) | 1.63 fold enrichment (6-mer frequency, TF over GST control) | 1.35 fold enrichment (6-mer frequency, TF over GST control) | 1.44 fold enrichment (6-mer frequency, TF over GST control) | 1.45 fold enrichment (6-mer frequency, TF over GST control) | 1.19 fold enrichment (6-mer frequency, TF over GST control) | 1.4 fold enrichment (6-mer frequency, TF over GST control) | 1.35 fold enrichment (6-mer frequency, TF over GST control)
7 | TCACTA | 1.11 fold enrichment (6-mer frequency, TF over GST control) | 1.06 fold enrichment (6-mer frequency, TF over GST control) | 1.16 fold enrichment (6-mer frequency, TF over GST control) | 1.16 fold enrichment (6-mer frequency, TF over GST control) | 1.12 fold enrichment (6-mer frequency, TF over GST control) | 1.28 fold enrichment (6-mer frequency, TF over GST control) | 1.18 fold enrichment (6-mer frequency, TF over GST control) | 1.19 fold enrichment (6-mer frequency, TF over GST control) | 1.27 fold enrichment (6-mer frequency, TF over GST control) | 1.06 fold enrichment (6-mer frequency, TF over GST control)
8 | CTAAAG | 1.29 fold enrichment (6-mer frequency, TF over GST control) | 1.29 fold enrichment (6-mer frequency, TF over GST control) | 1.48 fold enrichment (6-mer frequency, TF over GST control) | 1.36 fold enrichment (6-mer frequency, TF over GST control) | 1.34 fold enrichment (6-mer frequency, TF over GST control) | 1.44 fold enrichment (6-mer frequency, TF over GST control) | 1.29 fold enrichment (6-mer frequency, TF over GST control) | 1.44 fold enrichment (6-mer frequency, TF over GST control) | 1.85 fold enrichment (6-mer frequency, TF over GST control) | 1.45 fold enrichment (6-mer frequency, TF over GST control)
